# “And” between values parts separate entries of the source, which are not always exact repeats. Identical values can stand only once. Like-named read-outs stand apart in the source and are kept apart here.
# What was measured:
# JNK1 = test system: T1, JNK1; settings: concentration: 1 μM, replicates: in singlicate, n = 1
# T1 construct: gene MAPK8
# JNK2 = test system: T2, JNK2; settings: concentration: 1 μM, replicates: in singlicate, n = 1
# T2 construct: gene MAPK9
# JNK3 = test system: T3, JNK3; settings: concentration: 1 μM, replicates: in singlicate, n = 1
# T3 construct: gene MAPK10
# KIT-autoinhibited = settings: concentration: 1 μM, replicates: in singlicate, n = 1
# KIT = settings: concentration: 1 μM, replicates: in singlicate, n = 1
# LATS1 = settings: concentration: 1 μM, replicates: in singlicate, n = 1
# LATS2 = settings: concentration: 1 μM, replicates: in singlicate, n = 1
# LCK = settings: concentration: 1 μM, replicates: in singlicate, n = 1
# LIMK1 = settings: concentration: 1 μM, replicates: in singlicate; n = 1
# LIMK2 = settings: concentration: 1 μM, replicates: in singlicate, n = 1
# LKB1 = test system: T4, LKB1; settings: concentration: 1 μM, replicates: in singlicate, n = 1
# T4 construct: gene STK11
# LOK = test system: T5, LOK; settings: concentration: 1 μM, replicates: in singlicate, n = 1
# T5 construct: gene STK10
# LRRK2 = settings: concentration: 1 μM, replicates: in singlicate; n = 1
# LTK = settings: concentration: 1 μM, replicates: in singlicate; n = 1
# LYN = settings: concentration: 1 μM, replicates: in singlicate, n = 1
# LZK = test system: T6, LZK; settings: concentration: 1 μM, replicates: in singlicate, n = 1
# T6 construct: gene MAP3K13
# MAK = settings: concentration: 1 μM, replicates: in singlicate, n = 1
# MAP3K15 = settings: concentration: 1 μM, replicates: in singlicate, n = 1
# MAP3K1 = settings: concentration: 1 μM, replicates: in singlicate, n = 1
# MAP3K2 = settings: concentration: 1 μM, replicates: in singlicate, n = 1
# 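Also: KINOMEscan kinase panel screen.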
compound,measurement,setting,value
Nc1nc(-c2ccc3c(N)n[nH]c3c2)cc(N2CCC[C@@H](C(=O)Nc3ccccc3)C2)n1.O=C(O)C(F)(F)F.O=C(O)C(F)(F)F [GSK2288359],%Inh,JNK1,0%
same,%Inh,JNK2,0%
same,%Inh,JNK3,0%
same,%Inh,KIT-autoinhibited,4%
same,%Inh,KIT,25%
same,%Inh,LATS1,0%
same,%Inh,LATS2,16%
same,%Inh,LCK,0%
same,%Inh,LIMK1,10%
same,%Inh,LIMK2,7%
same,%Inh,LKB1,6%
same,%Inh,LOK,0%
same,%Inh,LRRK2,0%
same,%Inh,LTK,15%
same,%Inh,LYN,0%
same,%Inh,LZK,0%
same,%Inh,MAK,29%
same,%Inh,MAP3K15,2%
same,%Inh,MAP3K1,15%
same,%Inh,MAP3K2,0%
Clc1cc(Nc2ncnc3cc[nH]c23)ccc1OCc1ccccn1,%Inh,JNK1,31%
same,%Inh,JNK2,40%
same,%Inh,JNK3,53%
same,%Inh,KIT-autoinhibited,11%
same,%Inh,KIT,38%
same,%Inh,LATS1,14%
same,%Inh,LATS2,29%
same,%Inh,LCK,7%
same,%Inh,LIMK1,0%
same,%Inh,LIMK2,0%
same,%Inh,LKB1,10%
same,%Inh,LOK,30%
same,%Inh,LRRK2,0%
same,%Inh,LTK,14%
same,%Inh,LYN,15%
same,%Inh,LZK,0%
same,%Inh,MAK,42%
same,%Inh,MAP3K15,46%
same,%Inh,MAP3K1,7%
same,%Inh,MAP3K2,2%
Cl.c1ccc(Cn2ncc3cc(Nc4ncnc5ccccc45)ccc32)cc1 [GW273749],%Inh,JNK1,5%
same,%Inh,JNK2,5%
same,%Inh,JNK3,0%
same,%Inh,KIT-autoinhibited,0%
same,%Inh,KIT,4%
same,%Inh,LATS1,0%
same,%Inh,LATS2,0%
same,%Inh,LCK,15%
same,%Inh,LIMK1,0%
same,%Inh,LIMK2,75%
same,%Inh,LKB1,0%
same,%Inh,LOK,0%
same,%Inh,LRRK2,0%
same,%Inh,LTK,0%
same,%Inh,LYN,0%
same,%Inh,LZK,0%
same,%Inh,MAK,33%
same,%Inh,MAP3K15,0%
same,%Inh,MAP3K1,7%
same,%Inh,MAP3K2,0%
Cc1cccc(-c2nc(Nc3ccc4[nH]nnc4c3)c3ccccc3n2)n1 [GW867587],%Inh,JNK1,0%
same,%Inh,JNK2,0%
same,%Inh,JNK3,0%
same,%Inh,KIT-autoinhibited,0%
same,%Inh,KIT,0%
same,%Inh,LATS1,0%
same,%Inh,LATS2,0%
same,%Inh,LCK,7%
same,%Inh,LIMK1,0%
same,%Inh,LIMK2,0%
same,%Inh,LKB1,0%
same,%Inh,LOK,0%
same,%Inh,LRRK2,0%
same,%Inh,LTK,13%
same,%Inh,LYN,0%
same,%Inh,LZK,0%
same,%Inh,MAK,0%
same,%Inh,MAP3K15,0%
same,%Inh,MAP3K1,0%
same,%Inh,MAP3K2,0%
CN1CCC(n2cnc(-c3ccc(F)cc3)c2-c2ccnc(NC3CCNCC3)n2)CC1 [SB-229482],%Inh,JNK1,71%
same,%Inh,JNK2,96%
same,%Inh,JNK3,92.4%
same,%Inh,KIT-autoinhibited,0%
same,%Inh,KIT,25%
same,%Inh,LATS1,0%
same,%Inh,LATS2,8%
same,%Inh,LCK,0%
same,%Inh,LIMK1,0%
same,%Inh,LIMK2,30%
same,%Inh,LKB1,27%
same,%Inh,LOK,0%
same,%Inh,LRRK2,0%
same,%Inh,LTK,0%
same,%Inh,LYN,15%
same,%Inh,LZK,0%
same,%Inh,MAK,29%
same,%Inh,MAP3K15,0%
same,%Inh,MAP3K1,4%
same,%Inh,MAP3K2,0%
Fc1cccc(COc2ccc(Nc3ncnc4cc[nH]c34)cc2Cl)c1,%Inh,JNK1,33%
same,%Inh,JNK2,17%
same,%Inh,JNK3,46%
same,%Inh,KIT-autoinhibited,6%
same,%Inh,KIT,24%
same,%Inh,LATS1,26%
same,%Inh,LATS2,25%
same,%Inh,LCK,25%
same,%Inh,LIMK1,22%
same,%Inh,LIMK2,17%
same,%Inh,LKB1,0%
same,%Inh,LOK,29%
same,%Inh,LRRK2,9%
same,%Inh,LTK,18%
same,%Inh,LYN,0%
same,%Inh,LZK,20%
same,%Inh,MAK,9%
same,%Inh,MAP3K15,50%
same,%Inh,MAP3K1,21%
same,%Inh,MAP3K2,11%
COc1ccc(-c2nc3n(c2-c2ccncc2)CCC3)cc1 [SKF-104493],%Inh,JNK1; 1 µM,46% and 22%
same,%Inh,JNK2; 1 µM,37% and 50%
same,%Inh,JNK3; 1 µM,47% and 65%
same,%Inh,KIT-autoinhibited; 1 µM,0% and 19%
same,%Inh,KIT; 1 µM,0% and 25%
same,%Inh,LATS1; 1 µM,0% and 19%
same,%Inh,LATS2; 1 µM,16% and 12%
same,%Inh,LCK; 1 µM,26% and 23%
same,%Inh,LIMK1,0%
same,%Inh,LIMK2; 1 µM,0% and 3%
same,%Inh,LKB1; 1 µM,27% and 21%
same,%Inh,LOK; 1 µM,19% and 11%
same,%Inh,LRRK2,0%
same,%Inh,LTK,2%
same,%Inh,LYN; 1 µM,9% and 0%
same,%Inh,LZK; 1 µM,0% and 5%
same,%Inh,MAK; 1 µM,19% and 0%
same,%Inh,MAP3K15; 1 µM,3% and 4%
same,%Inh,MAP3K1; 1 µM,11% and 1%
same,%Inh,MAP3K2; 1 µM,6% and 0%
Fc1cccc(COc2ccc(Nc3ncnc4sc(-c5ccc[nH]5)cc34)cc2Cl)c1 [GW707818],%Inh,JNK1,1%
same,%Inh,JNK2,15%
same,%Inh,JNK3,0%
same,%Inh,KIT-autoinhibited,0%
same,%Inh,KIT,16%
same,%Inh,LATS1,9%
same,%Inh,LATS2,0%
same,%Inh,LCK,8%
same,%Inh,LIMK1,9%
same,%Inh,LIMK2,17%
same,%Inh,LKB1,17%
same,%Inh,LOK,28%
same,%Inh,LRRK2,0%
same,%Inh,LTK,1%
same,%Inh,LYN,0%
same,%Inh,LZK,82%
same,%Inh,MAK,36%
same,%Inh,MAP3K15,0%
same,%Inh,MAP3K1,4%
same,%Inh,MAP3K2,0%
CC(C)N1CCC(n2cnc(-c3ccc(F)cc3)c2-c2ccnc(N)n2)CC1 [SB-223132],%Inh,JNK1,23%
same,%Inh,JNK2,12%
same,%Inh,JNK3,0%
same,%Inh,KIT-autoinhibited,0%
same,%Inh,KIT,0%
same,%Inh,LATS1,0%
same,%Inh,LATS2,0%
same,%Inh,LCK,14%
same,%Inh,LIMK1,0%
same,%Inh,LIMK2,9%
same,%Inh,LKB1,0%
same,%Inh,LOK,0%
same,%Inh,LRRK2,28%
same,%Inh,LTK,2%
same,%Inh,LYN,22%
same,%Inh,LZK,0%
same,%Inh,MAK,0%
same,%Inh,MAP3K15,0%
same,%Inh,MAP3K1,0%
same,%Inh,MAP3K2,0%
Clc1ccc(-c2cc(-c3c[nH]nc3-c3ccccn3)ccn2)cc1 [GW681251],%Inh,JNK1,35%
same,%Inh,JNK2,30%
same,%Inh,JNK3,33%
same,%Inh,KIT-autoinhibited,0%
same,%Inh,KIT,54%
same,%Inh,LATS1,0%
same,%Inh,LATS2,0%
same,%Inh,LCK,13%
same,%Inh,LIMK1,0%
same,%Inh,LIMK2,0%
same,%Inh,LKB1,0%
same,%Inh,LOK,30%
same,%Inh,LRRK2,46%
same,%Inh,LTK,0%
same,%Inh,LYN,0%
same,%Inh,LZK,0%
same,%Inh,MAK,14%
same,%Inh,MAP3K15,0%
same,%Inh,MAP3K1,26%
same,%Inh,MAP3K2,3%
C[C@H]1CC[C@@H](C(=O)Nc2ccccc2)CN1c1cc(-c2ccc3c(N)n[nH]c3c2)nc(N)n1 [GSK2283293],%Inh,JNK1,5%
same,%Inh,JNK2,25%
same,%Inh,JNK3,1%
same,%Inh,KIT-autoinhibited,16%
same,%Inh,KIT,1%
same,%Inh,LATS1,0%
same,%Inh,LATS2,9%
same,%Inh,LCK,5%
same,%Inh,LIMK1,0%
same,%Inh,LIMK2,0%
same,%Inh,LKB1,15%
same,%Inh,LOK,0%
same,%Inh,LRRK2,0%
same,%Inh,LTK,0%
same,%Inh,LYN,0%
same,%Inh,LZK,0%
same,%Inh,MAK,12%
same,%Inh,MAP3K15,0%
same,%Inh,MAP3K1,0%
same,%Inh,MAP3K2,0%

# Source: publication PMC5540273 (PLoS ONE, 2017)
